# Source: PubChem BioAssay
# Active and inactive are the calls of the source. The rule behind the calls is not given here.
# Target: Pantothenate synthetase (Mycobacterium tuberculosis (strain ATCC 25618 / H37Rv)) (UniProt P9WIL5)
# Experiment: Coupled enzyme confirmation of inhibitors against recombinant Mtb PanC (AID 375);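 note: 0% = full reaction with vehicle and 100% = no enzyme background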
# Details: coupled enzyme assay; at 10 µM, stronger effect = higher value
# Sequence of Pantothenate synthetase (Mycobacterium tuberculosis (strain ATCC 25618 / H37Rv)) (P9WIL5 whole entry, looked up): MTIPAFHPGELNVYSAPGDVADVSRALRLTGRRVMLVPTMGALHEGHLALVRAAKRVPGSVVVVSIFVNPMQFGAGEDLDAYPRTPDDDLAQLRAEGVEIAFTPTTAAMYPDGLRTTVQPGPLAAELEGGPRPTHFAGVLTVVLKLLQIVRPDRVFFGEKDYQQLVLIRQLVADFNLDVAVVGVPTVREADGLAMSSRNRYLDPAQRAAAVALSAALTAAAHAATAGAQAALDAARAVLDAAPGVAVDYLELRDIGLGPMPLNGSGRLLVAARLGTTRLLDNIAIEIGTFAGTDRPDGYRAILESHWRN
row,SMILES,inhibition
1,CC1Cc2ccccc2N1C(=O)C12CCC(C)(C(=O)C1)C2(C)C (stereo not given),3% (inactive)
2,COc1cccc(Cn2c(OCC3CCCO3)nc3c2c(=O)n(C)c(=O)n3C)c1 (stereo not given),3% (inactive)
3,Cc1ccc(NC(=O)c2oc3ccc(S(=O)(=O)N4CCOCC4)cc3c2C)cc1C,3% (inactive)
4,CC(=O)Nc1sc2c(c1C#N)CCCCC2,7% (inactive)
5,O=C(COc1ccc(S(=O)(=O)NC2CCCCC2)cc1Cl)NCC1CCCO1 (stereo not given),0% (inactive)
6,O=C(Nc1nnc(C2CCCCC2)s1)c1cccs1,8% (inactive)
7,Cc1noc(/C=C/N(C)C)c1S(=O)(=O)N1CCCC(C(=O)N2CCc3ccccc32)C1 (stereo not given),10% (inactive)
8,CN(C=C1C(=O)CC(C)(C)CC1=O)CCN1CCNCC1,1% (inactive)
9,COc1ccc(NC(=O)CC2Sc3ncnn3C2=O)cc1 (stereo not given),0% (inactive)
10,Cc1ccnc(NC(=O)CCC(=O)N(CC(=O)NC2CCCCC2)c2cccc(C)c2C)c1,0% (inactive)
11,O=C1c2ccccc2C(=O)N1CNc1ccccc1,0% (inactive)
12,COc1ccccc1-n1c(SCC(=O)Nc2ccc3c(c2)OCO3)nc2c(c1=O)SCC2,0% (inactive)
13,CCOC(=O)c1cccc(NC(=O)CSc2nc3cccnc3n2C)c1,0% (inactive)
14,Cc1ccc(S(=O)(=O)N2CCC(C(=O)NCCN3CCCCCC3)CC2)cc1,0% (inactive)
15,CCOC(=O)N1CCC(c2cc(=O)n3[nH]cc(C(=O)OC)c3n2)CC1,0% (inactive)
16,CS(=O)(=O)N1CCCC(C(=O)NCc2ccccc2Cl)C1 (stereo not given),0% (inactive)
17,COc1ccc(C(=O)c2ccccc2)c(O)c1,1% (inactive)
18,CCC(CC)n1[nH]c(=O)c2c(C)cc(C)nc21,3% (inactive)
19,CC1CCCCC1NC(=O)c1ccc(N2CCCC2=O)cc1 (stereo not given),0% (inactive)
20,CCOC(=O)c1c(NC(=O)c2cccs2)sc2c1CCN(C(=O)OCC)C2,0% (inactive)

row,SMILES,inhibition
1,Cc1oc(-c2ccc(Cl)cc2)nc1CS(=O)CC(=O)NCCCN(C)C1CCCCC1 (stereo not given),0% (inactive)
2,CCC1=C(C(=O)OC)C(c2cc(OC)ccc2OC)C(C#N)=C(N)O1 (stereo not given),8% (inactive)
3,Cc1ccc(Nc2cc(C)nc3ncnn23)c(Cl)c1,0% (inactive)
4,COCn1c(COc2ccccc2)nc2ccccc21,0% (inactive)
5,O=C(Nc1cc(C(F)(F)F)ccc1Cl)c1cc(C2CC2)on1,2% (inactive)
6,CCCn1c(C)nc2c(c1=O)c1nc3ccccc3nc1n2CCc1ccccc1,4% (inactive)
7,COc1ccc(OCc2cccc(C(=O)O)c2)cc1,0% (inactive)
8,CC(=O)Nc1cccc(NC(=O)CSc2nnnn2C)c1,0% (inactive)
9,Cc1cc(C)cc(Nc2ncc3c(n2)CC(c2ccco2)CC3=O)c1 (stereo not given),3% (inactive)
10,COc1cccc(-c2csc3nc[nH]c(=O)c23)c1,3% (inactive)
11,CSC1=C(C#N)C(c2ccc(C)cc2)C2=C(CCCC2=O)N1 (stereo not given),0% (inactive)
12,Cc1cccc(NC(=O)Cn2c(=O)n(C)c3ccccc32)c1,0% (inactive)
13,Cn1nnnc1SCC(=O)Nc1ccccc1-c1ccccc1,2% (inactive)
14,O=C(O)CN1C(=O)CNC1=O,0% (inactive)
15,CCCN(CCO)Cc1cccc(Br)c1,3% (inactive)
16,Cc1cc(C)cc(NC(=O)CN(C)S(=O)(=O)c2cnc[nH]2)c1,11% (inactive)
17,COc1ccc(CCNC(=O)C2CCN(C(=O)N(C)C)CC2)cc1OC,0% (inactive)
18,O=C1CSC(c2cccc(F)c2)N1c1ccccc1F (stereo not given),2% (inactive)
19,Cc1c(CCC#N)c(N2CCN(C3CCCCC3)CC2)n2c(nc3ccccc32)c1C#N,3% (inactive)
20,CCN(Cc1cc2cc(OC)ccc2[nH]c1=O)C(=O)Cc1ccc(OC)cc1,0% (inactive)
